Test [1] can be described thus: NCI Yeast Anticancer Drug Screen. Data for the rad50 strain (AID 155).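 Further: 0% = growth of vehicle-only cultures of the same strain.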 The note with it: S. cerevisiae rad50 strain growth inhibition; at 50.0 µM; stronger effect = higher value. The procedure, abridged:
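Readout: growth inhibition relative to vehicle-treated cultures. Compound exposure was carried out in a genetically defined yeast strain deficient in DNA damage repair.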

Test [2] can be described thus: NCI Yeast Anticancer Drug Screen. Data for the mec2-1 strain (AID 157). The note with it: S. cerevisiae mec2-1 strain, at 50.0 µM, stronger effect = higher value. The essentials: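 Growth inhibition is read against vehicle-treated controls after compound exposure of the mec2-1 yeast strain, which is defective in DNA damage repair or cell cycle control.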
Test [3] can be described thus: NCI Yeast Anticancer Drug Screen. Data for the sgs1 mgt1 strain (AID 161).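 Further: 0% = growth of cultures given vehicle only.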 The note with it: S. cerevisiae sgs1 mgt1 strain, at 50.0 µM, stronger effect = higher value. The essentials:
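Growth of a repair-deficient yeast mutant was monitored after compound treatment and expressed as inhibition relative to vehicle-treated cultures.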

Test [4] can be described thus: NCI Yeast Anticancer Drug Screen. Data for the cln2 rad14 strain (AID 165).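 Further: 0% = growth equal to vehicle treated cultures.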 The note with it: S. cerevisiae cln2 rad14 strain, at 50.0 µM, stronger effect = higher value. The procedure, abridged: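 Growth inhibition, relative to vehicle-treated controls, is the read-out. The test organism is a yeast strain with defined genetic alterations, cln2 rad14.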
A short description of test [5]: NCI Yeast Anticancer Drug Screen. Data for the bub3 strain (AID 167). The note with it: S. cerevisiae bub3 mutant strain, at 50.0 µM, stronger effect = higher value. The procedure, abridged:
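Readout: yeast growth inhibition, expressed relative to vehicle-only wells. The test organism is a mutant strain from a panel with lesions in DNA repair or checkpoint genes.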

Test [6] is described as follows: NCI Yeast Anticancer Drug Screen. Data for the mlh1 rad18 strain (AID 175). The note with it: S. cerevisiae mlh1 rad18 strain growth inhibition; at 50.0 µM; stronger effect = higher value. The procedure, abridged:
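Cells of a genetically altered yeast strain, deficient in DNA damage repair, were treated with compound. Their growth was then compared with that of vehicle-treated cultures to give inhibition.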

Results on 21 compounds are retold here after PubChem BioAssay (NCI).

Compounds without any hit were thinned out: in the full panel of roughly 79,000, 15% have a hit. A number with no mark means an inactive call. The source made the active and inactive calls. No stated cut-off is given here; in the data, active means growth inhibition above about 70%; inactive means the rest.

For `COc1ccc(C(O)(C(=O)O)c2ccc(OC)c(OC)c2)cc1OC`, the growth inhibition in test [1] was 5.6%; in test [2], -1.25%; in test [3] it was -1.7%; in test [4], -13.9%; in test [5] it was 8%; in test [6] it was 0.2%.
Turning to `Cc1cc(Nc2ccc(N(CCCl)CCCl)cc2)c(C)cc1O`, the growth inhibition in test [1] was 31.7%; in test [2], 10%; in test [3], 5.75%; in test [4], -5.85%; in test [5], -4.15%; in test [6], 6.8%.
On to `N#C[S-].N#C[S-].[Ni+2].c1ccc([PH+](c2ccccc2)c2ccccc2)cc1.c1ccc([PH+](c2ccccc2)c2ccccc2)cc1`, for which the growth inhibition is 35.5% in test [1]; 33.7% in test [2]; 50% in test [3]; 14.3% in test [4]; 34.2% in test [5]; 63% in test [6].
With `CC1CN=C(NCc2ccccc2)S1` (stereo unspecified), the growth inhibition is -33.2% in test [1]; 16.6% in test [2]; -33.5% in test [3]; 21.9% in test [4]; -1.05% in test [5]; -6.6% in test [6].
On to `CCCCCCCC/C=C\CCCCCCCC(=O)OCC(COC(=O)CCCCCCC/C=C\CCCCCCCC)OC(=O)N(CCCl)CCCl`, for which the growth inhibition in test [1] is -29.2%; in test [2], -9.25%; in test [3], -18.4%; in test [4] it was 33.6%; in test [5] it was -24.2%; in test [6], 5.45%.
For the compound `O=P1(N(CCCl)CCCl)Oc2ccc(Cl)cc2Sc2c(ccc(Cl)c2Cl)O1` (stereo unspecified), the growth inhibition in test [1] is 43.5%; in test [2] it was 7.9%; in test [3], 40.5%; in test [4] it was 40.5%; in test [5], 35.4%; in test [6] it was 46.7%.
For `NCCc1ccccc1`, the growth inhibition was 0.15% in test [1]; -20.6% in test [2]; 1.5% in test [3]; -17.4% in test [4]; -18.3% in test [5]; -9.9% in test [6].
With `CNC(=O)N1CN(c2ccccc2)C2(CCN(CCCC3(c4ccc(F)cc4)OCCO3)CC2)C1=O`, the growth inhibition in test [1] was -16%; in test [2], -9.5%; in test [3] it was -4.4%; in test [4], -8.8%; in test [5], 8.3%; in test [6], 1.05%.
As for `N#Cc1cccnc1`, the growth inhibition was 4.75% in test [1]; -4.15% in test [2]; 4.1% in test [3]; 5.6% in test [4]; 9.05% in test [5]; 2.75% in test [6].
Take `NC(=O)c1cc(N(CCBr)CCBr)c([N+](=O)[O-])cc1[N+](=O)[O-]`: the growth inhibition was 17.6% in test [1]; 1.25% in test [2]; 17.6% in test [3]; 14.2% in test [4]; 16.9% in test [5]; 9.3% in test [6].
Consider `NNC(=O)CCC(N)C(=O)O` (stereo unspecified), for which the growth inhibition in test [1] was -20.3%; in test [2], -18.4%; in test [3], -35.3%; in test [4] it was -11.8%; in test [5] it was -17.4%; in test [6], -49%.
On to `COc1ccc(C(OCC2OC(n3ccc(Oc4c(F)c(F)c(F)c(F)c4F)nc3=O)CC2OP(OCCC#N)N(C(C)C)C(C)C)(c2ccccc2)c2ccc(OC)cc2)cc1` (stereo unspecified), for which the growth inhibition in test [1] is 18.1%; in test [2], 4.8%; in test [3], 6.65%; in test [4], -9.2%; in test [5], -7.2%; in test [6], -2.65%.
For the compound `[C-]#[N+]CS(=O)(=O)c1ccc(C)cc1`, the growth inhibition is -17.4% in test [1]; -11.1% in test [2]; -7.3% in test [3]; 11.1% in test [4]; 3.85% in test [5]; 1.4% in test [6].
`Nc1ccc(N)cc1`: the growth inhibition in test [1] was 10.9%; in test [2], 25.8%; in test [3], -23.7%; in test [4], -7.4%; in test [5], -5.9%; in test [6], -1%.
`CC(C)=CCC1=C(OOC2=C(CC=C(C)C)C(=O)c3ccccc3C2=O)C(=O)c2ccccc2C1=O`: the growth inhibition in test [1] was 36.8%; in test [2], 23.8%; in test [3], 43%; in test [4] it was 11.1%; in test [5] it was 5.05%; in test [6], 5.7%.
On to `CN(C)C(=O)CCCc1ccc(N(CCCl)CCCl)cc1`, for which the growth inhibition was 19.6% in test [1]; -1.85% in test [2]; 5.3% in test [3]; 9.55% in test [4]; -0.9% in test [5]; 9.6% in test [6].
Take `CCCCSP(=O)(SCCCC)N1CCCCC1`: the growth inhibition in test [1] was 98.9% (active); in test [2], 99.2% (active); in test [3] it was 98.8% (active); in test [4], 97.8% (active); in test [5], 98.8% (active); in test [6], 99% (active).
For the compound `ClCc1ccccc1`, the growth inhibition in test [1] was 40%; in test [2] it was 8.8%; in test [3], 4.9%; in test [4] it was -19.7%; in test [5] it was 30.6%; in test [6] it was 22.5%.
In the case of `Oc1ccccc1/C=N/Sc1ccccc1.Oc1ccccc1/C=N/Sc1ccccc1.[Ni+2]`, the growth inhibition was 3.2% in test [1]; -0.85% in test [2]; 30.6% in test [3]; -6.6% in test [4]; 12.7% in test [5]; 36% in test [6].
On to `CC(C)C1(Cc2ccccc2)C(=O)NC(=S)NC1=O`, for which the growth inhibition in test [1] was -2.05%; in test [2] it was -0.8%; in test [3], 9.3%; in test [4], -2.85%; in test [5], -14.2%; in test [6], -2.7%.
Regarding `O=C(c1ccccc1)N1CC1`, the growth inhibition was 6.1% in test [1]; 33.9% in test [2]; -22.1% in test [3]; 35.5% in test [4]; -3.8% in test [5]; 0.35% in test [6].
